Compound activity (PubChem BioAssay)
An excerpt weighted towards active compounds, which were near 7.3% of everything screened.
FLuc counter = inhibits or activates purified firefly luciferase, miR-21 counter-screen; purified FLuc, Km substrates, luminescence inhibition; P08659; Potency, µM (series often up to 57.5 µM), for the others: at the top dose activity change, negative = inhibition, most hits filed as inhibitors; actives 6.9% (n = 360,000);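 further: plate controls were vehicle for no effect and reference inhibitor for full effect; nearly all actives have a fitted effect of over 55% in size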
Target sequence (P08659 whole entry, looked up): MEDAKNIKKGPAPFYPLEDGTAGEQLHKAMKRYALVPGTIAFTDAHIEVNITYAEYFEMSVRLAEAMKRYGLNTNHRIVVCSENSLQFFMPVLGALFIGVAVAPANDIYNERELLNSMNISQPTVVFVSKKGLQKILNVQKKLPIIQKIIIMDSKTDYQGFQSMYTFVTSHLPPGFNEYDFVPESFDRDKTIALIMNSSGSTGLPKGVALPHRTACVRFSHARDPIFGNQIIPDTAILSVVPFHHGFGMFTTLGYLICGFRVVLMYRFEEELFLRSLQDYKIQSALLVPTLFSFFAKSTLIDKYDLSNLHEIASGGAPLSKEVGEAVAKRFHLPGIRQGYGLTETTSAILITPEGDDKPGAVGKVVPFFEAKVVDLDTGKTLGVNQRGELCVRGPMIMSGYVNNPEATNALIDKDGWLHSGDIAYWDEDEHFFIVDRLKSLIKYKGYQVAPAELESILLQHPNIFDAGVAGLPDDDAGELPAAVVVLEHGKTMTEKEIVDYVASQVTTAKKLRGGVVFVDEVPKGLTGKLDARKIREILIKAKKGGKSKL
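Biochemical qHTS of compounds, final roughly 60 µM downward over six points, against 10 nM purified firefly luciferase using Km concentrations of substrates (10 uM D-luciferin, 10 uM ATP) in Tris acetate pH 7.5 buffer; luminescence output.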
SMN2 splice up = enhancers of SMN2 splice variant expression; AID 1458; Potency, µM (top dose mostly 46.1 µM), for the others: top-dose activity change, positive = activation, hits mostly activators; HEK293 SMN2-luciferase splicing reporter, luminescence, 30-36 h; actives 2.8% (n = 210,000); further: % of control where 0% means no effect; nearly all actives have a fitted effect of over 55% in size
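HEK293 cells carry an SMN2 minigene-luciferase reporter in which exon 7 inclusion puts luciferase in frame. Cells were seeded at 2000 cells/well, attached for 10-12 hours, then exposed to compounds for 30-36 hours at 37C before ONE-Glo luminescence.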
Rab9 promoter act = Rab9 promoter activation. Huh7 Rab9 promoter-luciferase reporter, luminescence, 24 h. Potency, µM (highest dose often 9.22 µM), without a hit: at the top dose activation, negative = inhibition, hits mostly activators. actives 2.8% (n = 320,000); further: % of control where 0% means no effect; nearly all actives have a fitted effect of over 60% in size
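Cell-based reporter: Huh7 stable for Rab9 promoter-driven luciferase, plated in reduced-serum medium with 10% FBS at 1500 cells/well, compound-treated 24 h at 37 °C, luminescence read after 10 min reagent.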
NPC1 promoter act = NPC1 promoter activation | Huh7 NPC1 promoter luciferase reporter, 24 h | Potency, µM (doses to about 9.22 µM), for the others: at the top dose activation, usual class: activators | actives 2.4% (n = 320,000); further: % of control where 0% means no effect; nearly all actives have a fitted effect of over 60% in size
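NPC1 promoter–luciferase Huh7 cells; 24 h compound; luminescence.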
KinaseGlo FLuc = counter-screen: inhibitors of Kinase-Glo firefly luciferase; Kinase-Glo luciferase, ATP luminescence, 8 min; actives 0.28% (n = 200,000); Q27757; Potency, µM (highest dose often 38.3 µM), for the others: top-dose activity change, negative = inhibition, hits mostly inhibitors; AID 1379; further: on the % scale 0 is the no-effect control and ±100 the full control effect; nearly all actives have a fitted effect of over 60% in size
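Substrate mix (final 50 mM imidazole pH 7.2, 50 mM KCl, 7 mM MgCl2, 10 uM ATP, 0.01% Tween 20, 0.05% BSA) plus pin-tool compound, then Kinase-Glo detection mix; 8 min ambient, luminescence read.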
* = called active by the depositor; ? = inconclusive; nt = no result given; [ ] = another dose, or the depositor's remark. The call rests on the fitted dose curve; in most records, active means well fitted curve in the direction sought with a large enough effect; inconclusive means small, poorly fitted or top-dose-only effect, or another doubt; inactive means no such curve, though single readings can be large; an effect the other way counts as inactive or inconclusive. Potency means the concentration at half of the fitted maximal effect.

SMILES	FLuc counter	SMN2 splice up	Rab9 promoter act	NPC1 promoter act	KinaseGlo FLuc
CCc1ccccc1NC(=O)c1cc2sccc2n1C	?	10%	?	1%	2%
COc1ccc(/C=C/C(=O)CC(=O)/C=C/c2cccc(O)c2OC)cc1O	nt	21%	nt	nt	nt
COc1cc(/C=C/C(=O)OCC(=O)Nc2ccc3c(c2)OCCO3)ccc1O	?	26%	-4%	-1%	6%
O=[N+]([O-])c1ccc(Cl)cc1Cl	nt	4%	nt	nt	nt
Cc1ccc(NC(=O)CCn2cccn2)cc1Cl	-7%	nt	nt	nt	nt
C=CCNC(=O)c1ccc2c3n(nc2c1)-c1ccccc1CO3	0.67µM*	nt	?	0.45µM*	nt
Cc1nn(C(=O)c2cccc([N+](=O)[O-])c2C)c(C)c1S(=O)(=O)N1CCCCCC1	2%	nt	nt	nt	nt
C[C@@H](C(=O)Nc1ccc2c(c1)OCO2)n1c(=O)[nH]c2ccccc2c1=O	4%	nt	5%	-5%	nt
Cn1c(-c2cccs2)nc2ccccc21	?	13µM*	2.5µM*	4µM*	-16%
CCOc1ccccc1NC(=O)CSC1=Nc2ccccc2C2=NC(CC(=O)NCc3ccc4c(c3)OCO4)C(=O)N12 (stereo not drawn)	-2%	6%	nt	nt	nt
COc1cccc(NC(=O)c2ccccc2Br)c1	15µM*	nt	3.5µM*	4µM*	nt
COc1cccc(CNc2ccc3c(c2)nc(C)n3C)c1OC	24µM*	nt	?	?	nt
COc1cccc(CNC(=O)C2CCN(C(=O)N3CCOc4ccc(Cl)cc43)CC2)c1OC	-10%	nt	nt	nt	nt
COc1cccc(NC(=O)CCNC(=O)Cn2cnc3ccccc3c2=O)c1	1%	-3%	nt	nt	nt
O=C(Nc1ccc(CN2CCCCC2)cc1)Nc1ccccc1Cl	17µM*	?	28%	22%	1%
O=C(CSC1=Nc2ccccc2N=C(c2ccc(F)cc2)C1)NCc1ccccc1Cl	1%	nt	nt	nt	nt
Cc1cc(NC(=O)c2ccccc2F)ncc1NC(=O)c1cccs1	?	?	29%	16%	-27%
O=C(Nc1ccccc1C(=O)OCc1cc(=O)n2nc(C3CC3)sc2n1)c1cccc(Cl)c1	1%	nt	nt	nt	nt
COc1ccccc1C(=O)O/N=C(\N)c1ccccn1	11µM*	nt	1.3µM*	1.4µM*	nt
Cc1ccccc1C(=O)N1CCc2cc(-c3nc(NC(=O)Cc4ccc5c(c4)OCO5)sc3C)ccc21	2%	-64%	-20%	-23%	0%
COc1ccccc1N1CCN(/N=C/c2ccc(Cl)c([N+](=O)[O-])c2)CC1	15µM*	nt	24%	28%	nt
O=C(Nc1ccc(-c2csc(Nc3ccccc3)n2)cc1)c1ccccc1	13µM*	nt	0%	-4%	nt
COc1ccccc1CNC(=O)CCn1c(=O)c2ccccc2n(CC(=O)Nc2cc(Cl)ccc2C)c1=O	1%	19%	nt	nt	nt
Nc1nc(-c2ccc(Oc3ccccc3)cc2)cs1	13µM*	nt	?	?	nt
O=C(O)C12CC3(C(=O)O)CC(C(=O)O)(CC(C(=O)O)(C1)C3=O)C2=O	nt	-16%[9.22 µM]	nt	nt	-4%[7.66 µM]
SMILES	FLuc counter	SMN2 splice up	Rab9 promoter act	NPC1 promoter act	KinaseGlo FLuc
COC(=O)c1ccc2c(=O)n(CCCCCC(=O)NCCc3ccccc3)c(=O)[nH]c2c1	-1%	nt	nt	nt	nt
Cc1cnc(C(=O)Nc2ccc(OC(F)(F)F)cc2)cn1	-28%	nt	26%	1%	nt
Nc1cccc(-c2cc3ccccc3oc2=O)c1	19µM*	22%	-1%	15%	-3%
COc1cccc(C2C(C(=O)Nc3ccc(C)cc3C)=C(C)Nc3c(C(=O)Nc4cccc(C)c4)cnn32)c1OC (stereo not drawn)	3%	nt	nt	nt	nt
O=C(NCc1ccc(Cl)cc1)c1n[nH]c([N+](=O)[O-])c1Cl	21µM*	20%	-10%	13%	4%
Cc1ccc(N2C(=O)CSC23C(=O)N(CC(=O)NC2CCCCC2)c2ccccc23)cc1C (stereo not drawn)	-1%	nt	nt	nt	nt
COc1ccc2nc(NC(=O)CSCC(=O)Nc3cc(C)on3)sc2c1	17µM*	nt	5µM*	?	nt
C/C(=N\NC(N)=O)c1ccc(-n2ccnc2)cc1	-1%	-3%	1%	-5%	0%
CC1=NN(Cc2ccccc2)C(=O)/C1=C\c1ccc(N(C)C)cc1	11µM*	7%	-1%	1%	-8%
Cc1cccc(NC(=O)c2ccc3c(c2)OCCO3)n1	9.5µM*	nt	1.3µM*	1.4µM*	nt
